From PubChem BioAssay (NCI)
This is part of a sample that, as a whole, favours compounds with a hit. Of some 83,000 tested, about 20% had one in any assay.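 Treatment: one concentration, 48 hours, 96-well format. Scoring: percent growth, with anything below 10 considered active.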 A number with no mark means an inactive call. The source made the active and inactive calls.

How the values were obtained:
Assay in all cases: NCI-60 one-dose screen, 48 h (100 = growth as untreated, 0 = no growth, -100 = all killed)
Settings in all cases: 10 µM unless noted
SR leukemia = tested on: SR leukemia
RPMI-8226 leukemia = tested on: RPMI-8226 leukemia
OVCAR-8 ovarian = tested on: OVCAR-8 ovarian
OVCAR-5 ovarian = tested on: OVCAR-5 ovarian
OVCAR-4 ovarian = tested on: OVCAR-4 ovarian
SK-OV-3 ovarian = tested on: SK-OV-3 ovarian
OVCAR-3 ovarian = tested on: OVCAR-3 ovarian
NCI/ADR-RES ovarian = tested on: NCI/ADR-RES ovarian
IGROV1 ovarian = tested on: IGROV1 ovarian
HS 578T breast = tested on: HS 578T breast

| Structure (SMILES) | growth (SR leukemia) | growth (RPMI-8226 leukemia) | growth (OVCAR-8 ovarian) | growth (OVCAR-5 ovarian) | growth (OVCAR-4 ovarian) | growth (SK-OV-3 ovarian) | growth (OVCAR-3 ovarian) | growth (NCI/ADR-RES ovarian) | growth (IGROV1 ovarian) | growth (HS 578T breast) |
| --- | --- | --- | --- | --- | --- | --- | --- | --- | --- | --- |
| CCC(C)(C)c1ccc(OCCCCCCN2CCN(c3ccc(C)c(Cl)c3)CC2)cc1 | 71.8% | 59.7% | 98.7% | 97.6% | 74.5% | 98% | 58.3% | 85% |  |  |
| CSCc1ncc(-c2ccc(C(F)(F)F)cc2)c(NC2CCCCCC2)n1 | 13.4% [25 µM] | 3.14% [25 µM] (active) | 75.1% [25 µM] | 97% [25 µM] | 83% [25 µM] | 97.9% [25 µM] | 39.4% [25 µM] | 74.9% [25 µM] | 81.2% [25 µM] |  |
| COc1cc2ncnc(-n3ncc4cc(NC(=O)Nc5ccc(Cl)c(C)c5)ccc43)c2cc1OC | 71.5% | 96.8% | 110% | 109% | 98.3% |  | 107% | 98.7% | 96.2% | 75.9% |
| COCn1c(C(=O)OC)cc2oc(/C=C3/SC(=S)N(N)C3=O)cc21 | 45.7% | 79.2% | 98% | 108% | 97.2% | 89.6% | 81.1% | 112% |  | 55.8% |
| Cn1c2ccccc2c2ccccc21 | 87.6% | 94.3% | 98.3% | 107% | 105% |  | 107% |  | 102% |  |
| COc1cc(/C=C/C(=O)/C=C(/C=C/c2ccc(OC(C)=O)c(OC)c2)OB(F)F)ccc1OC(C)=O | -2.62% (active) | 14.3% | 20% | 104% | 69.6% |  | 18.9% | 43.6% | 65.5% | 76.2% |
| O=C(O)COc1ccc([N+](=O)[O-])cc1Cl | 97.6% | 94.2% | 110% | 102% | 106% | 98.7% | 123% | 107% | 100% |  |
| CCCCCCCCCC[N+](C)(C)C | 20.2% | 1.86% (active) | 18.3% | 9.16% (active) | 23% |  | 5.8% (active) | 94.4% | -37.8% (active) | 26.5% |
| O=C(N/N=C/c1coc2ccccc2c1=O)c1cc2oc(-c3ccccc3)cc2[nH]1 | 87.7% | 67% | 110% | 106% | 98.7% | 102% | 99.8% | 118% |  | 107% |
| CC(=O)N(N=O)c1ccc([N+](=O)[O-])cc1Cl | 63.1% | 17.2% | 66.1% | 88.5% | 55.5% | 66.9% | 44.5% | 64.5% | 67.7% |  |
| COc1cc(NC(C)CCCN)c2nc(C)ccc2c1OC (centres undefined) | 17.7% | 69.1% | 119% | 95.6% | 94.6% |  | 64.1% |  | 103% | 105% |
| COC(=O)[C@H](Cc1cn(C)cn1)NC(=O)[C@@H](NC(=O)Nc1cc(C(F)(F)F)cc(C(F)(F)F)c1)C(C)(C)C | -41.3% [100 µM] (active) | -53.8% [100 µM] (active) | -55.2% [100 µM] (active) | 39.7% [100 µM] | -71.5% [100 µM] (active) | -25.6% [100 µM] (active) | -99.3% [100 µM] (active) | 78.1% [100 µM] | -63% [100 µM] (active) |  |
| O=C(CCC(=O)N(CCO)CCO)N(CCO)CCO | 89.8% | 101% | 103% | 105% | 105% | 99% | 97.5% | 108% | 98.1% |  |
| CC(C)(C)C(=O)CCCCCCCC/C=C/CCCC(O)c1ccco1 (centres undefined) | 14.3% | 91.7% | 104% | 93.6% | 104% |  | 126% |  | 116% | 106% |
| CC#Cc1nc(Nc2cc(C)[nH]n2)c2ccccc2n1 | -5.19% [100 µM] (active) | -21.3% [100 µM] (active) | 13.8% [100 µM] | 29.4% [100 µM] | 20% [100 µM] | 29.4% [100 µM] | -59% [100 µM] (active) | 20.3% [100 µM] | -46.7% [100 µM] (active) |  |
| CC(=O)CC(=O)OC/C=C(/C)CCC=C(C)C | 92.2% | 112% | 103% | 100% | 113% | 111% | 110% | 102% | 116% |  |
